# The list is not random: actives were taken first. Their share in the collection is about 2.6%.
# Prx2 Sm inh – Schistosoma Mansoni Peroxiredoxins (Prx2); Schistosoma mansoni peroxiredoxin 2 (Prx2); S. mansoni Prx2 activity coupled to TGR/GSH (TGR is thioredoxin glutathione reductase), NADPH fluorescence loss, qHTS; Potency, µM; 65,000 compounds, 0.07% hits
#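 Prx2 inhibition was measured as reduced NADPH consumption when electrons flowed from NADPH through TGR and glutathione to Prx2 and H2O2. Plates were read kinetically over 8 min; enzyme reagents were held at 4 deg C during dispensing.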
# AmpC inh det – Promiscuous and Specific Inhibitors of AmpC Beta-Lactamase (assay with detergent); Potency, µM (titrated, usually from 28.7 µM), for the others: at the top dose activity change, negative = inhibition; AID 584, 2007; purified AmpC, nitrocefin hydrolysis with detergent; P00811; 71,000 compounds, 0.09% hits; active = well fitted curve in the direction sought with a large enough effect; inconclusive = small, poorly fitted or top-dose-only effect; also: % is scaled to controls: 0 for no effect and ±100 for the full control effect
# Target sequence (P00811 whole entry, looked up): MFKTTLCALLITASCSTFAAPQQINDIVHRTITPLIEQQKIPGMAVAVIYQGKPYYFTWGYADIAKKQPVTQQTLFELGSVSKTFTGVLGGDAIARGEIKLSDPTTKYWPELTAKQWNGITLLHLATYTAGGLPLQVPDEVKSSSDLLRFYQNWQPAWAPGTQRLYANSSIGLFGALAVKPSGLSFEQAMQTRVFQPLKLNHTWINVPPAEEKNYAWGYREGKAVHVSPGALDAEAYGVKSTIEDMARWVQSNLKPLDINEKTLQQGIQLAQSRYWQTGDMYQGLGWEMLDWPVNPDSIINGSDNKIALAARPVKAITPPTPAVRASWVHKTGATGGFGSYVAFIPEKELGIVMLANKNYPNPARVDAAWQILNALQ
#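 E. coli AmpC (5.3 nM) in 20 mM phosphate pH 7.0 with 0.01% Triton X-100, preincubated 15 min RT with compound; nitrocefin (2 uL of 800 uM stock) hydrolysis followed by 480 nm absorbance every 20 s over 4 min.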
# AmpC nodet inh – Promiscuous and Specific Inhibitors of AmpC Beta-Lactamase (assay without detergent) | Potency, µM (top dose mostly 28.7 µM), without a hit: at the highest dose activity change, negative = inhibition | AmpC nitrocefin hydrolysis, absorbance 480 nm, no detergent | P00811 | AID 585, 2007 | 71,000 compounds, 1.8% hits; also: % of control where 0% means no effect
#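 AmpC in 20 mM phosphate buffer pH 7.0 was preincubated 15 min at room temperature with compounds. Nitrocefin (800 uM stock) was then added and hydrolysis followed at 480 nm every 20 s for 4 min.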
# Anthrax LT inh – qHTS Assay for Anthrax Lethal Toxin Internalization. Cells, anthrax lethal toxin internalization, FRET ratio (460/530). Potency, µM (top dose mostly 40 µM), for the others: at the top dose activity change, negative = inhibition, most hits filed as inhibitors. 70,000 compounds, 0.67% hits; also: % is scaled to controls: 0 for no effect and ±100 for the full control effect; nearly all actives have a fitted effect of over 50% in size
# Numbers without * were called inactive; u = inconclusive; x = no result given; [ ] = dose if it differs, or a comment. Unless noted, calls follow the shape of the full dose curve. Potency is read from the fitted curve at half-maximal effect.
SMILES,Prx2 Sm inh,AmpC inh det,AmpC nodet inh,Anthrax LT inh
CCN(CC)S(=O)(=O)c1ccc(-c2nnc3sc4cccc(C)c4n23)cc1,>57,14.0%,3.98µM*[single pt active],u
CC1=C(C(=O)Nc2ccccc2)C(c2ccco2)C(C#N)=C(SCc2ccccc2)N1 (stereo not drawn),x,8.6%,5.01µM*,u
c1ccc(CCCN2CCN(CCOC(c3ccccc3)c3ccccc3)CC2)cc1,>57,-0.3%,70.5%,25.1µM*
O=C(NCCN1C(=O)C2C3C=CC(C3)C2C1=O)Nc1cccnc1 (stereo not drawn),>57,13.5%,3.98µM*[single pt active],u
Oc1cc(O)cc(/C=C\c2ccc(O)c(O)c2)c1,>57,-3.6%,-23.1%,2.8%
COc1cccc(Nc2ncc3nc(-c4cccs4)c(=O)n(-c4ccccc4)c3n2)c1,>57,0.3%,-1.0%,u
CCN(CC)CCCNC(=O)CC1Oc2ccc(C)cc2NC1=O (stereo not drawn),>57,12.8%,3.98µM*[single pt active],5.2%
COc1ccc(C2CC(c3ccc(Cl)cc3Cl)n3nc(N)nc3N2)cc1 (stereo not drawn),>57,14.4%,107.8%,14.1%
CC(=O)OCC(=O)[C@@]1(O)CC[C@@H]2[C@@H]3CCC4=CC(=O)CC[C@@]4(C)[C@H]3C(=O)C[C@]21C,>57,-1.8%,15.6%,4.6%
O=C(OCC(=O)c1cccs1)c1ccc(NC(=O)c2ccco2)cc1,>57,8.8%,15.8µM*[single pt active],-6.2%
Cc1ccc2c(c1)NC(=O)C(CC(=O)NCc1ccc(F)cc1)O2 (stereo not drawn),>57,10.0%,u,-5.7%
Cn1c(C(=O)N2CCN(c3ccccn3)CC2)cc2c(=O)n(C)c3ccccc3c21,>57,13.6%,3.98µM*[single pt active],14.3%
O=c1c(-c2ccc(Cl)cc2)nc2cnc(N3CCOCC3)nc2n1CCc1ccccc1,>57,-0.5%,1.9%,u
CCCCCCC1=Cc2cc(OC)c(OC)cc2C(C2(C(=O)OCC)CCCC2=O)O1 (stereo not drawn),x,x,x,-19.9%[8 µM]
CCOc1ccc(-n2c(Cc3cc(=O)[nH]c(=O)[nH]3)nnc2SCC(=O)NC2CCCC2)cc1,>57,14.1%,u,-12.0%
CC1=C/C(=C(/c2ccc(O)c(C)c2)c2ccccc2C(=O)O)C=CC1=O,>57,-4.8%[5.75 µM],-9.5%[5.75 µM],-15.4%[8 µM]
COc1ccc(OC)c(C2CC(=O)N3CN(c4ccccc4)CSC3=C2C#N)c1 (stereo not drawn),>57,13.0%,8.4%,-15.0%
COc1ccc(Cl)cc1N=Nc1ncc[nH]1,>57,2.7%,1.2%,-3.0%
O=C1CCc2cc(S(=O)(=O)NC(Cc3ccccc3)C(=O)NC3CCCC3)ccc2N1 (stereo not drawn),>57,14.5%,3.98µM*[single pt active],-16.7%
COc1cccc(Cn2nnc(C(=O)Nc3cc(C)ccc3OC)c2N)c1,>57,11.4%,3.98µM*[single pt active],-6.7%
O=C(COC(=O)c1cc(-c2ccco2)nc2ccccc12)NCc1ccc2c(c1)OCO2,>57,-11.8%,12.6µM*,u
Clc1ccccc1CNCC1CCC(CNCc2ccccc2Cl)CC1 (stereo not drawn),>57,-0.2%,18.6%,3.98µM*
CCC1CCCCN1S(=O)(=O)c1ccc(C(=O)Nc2nnc(-c3cccs3)o2)cc1 (stereo not drawn),>57,-7.7%,12.6µM*,u
CCc1ccccc1S(=O)(=O)Cc1ccc(C(=O)NC(C)C)o1,>57,5.5%,13.0%,-11.8%
COc1ccc(Oc2ncc3nc(-c4cccs4)c(=O)n(Cc4cccs4)c3n2)cc1,>57,0.4%,-10.1%,u
SMILES,Prx2 Sm inh,AmpC inh det,AmpC nodet inh,Anthrax LT inh
COC(=O)c1ccc(OCC(O)CN2CCC(C)CC2)cc1 (stereo not drawn),>57,8.6%,-3.7%,0.1%
O=C(c1cc(C(F)(F)F)cc(C(F)(F)F)c1)N1CCC2(CCN(Cc3nccs3)CC2)CC1,>57,2.6%,10.5%,u
O=C(Cn1c(=O)oc2cc(S(=O)(=O)N3CCCCCC3)ccc21)NC1CCCCC1,>57,11.2%,3.98µM*[single pt active],-15.6%
O=C(c1cc(C(F)(F)F)cc(C(F)(F)F)c1)N1CCC2(CC1)CN(Cc1ccncc1)C2,>57,-3.4%,74.3%,u
COc1ccc(C[C@@H]2NC[C@H](O)[C@H]2OC(C)=O)cc1,>11.4,3.7%,8.6%,u
CN1CSC2=C(C#N)C(c3cccc(OCc4ccccc4)c3)CC(=O)N2C1 (stereo not drawn),>57,12.7%,3.98µM*[single pt active],u
CCOc1ccccc1-n1nnnc1SCC(=O)Nc1cc(C)on1,>57,-7.6%,-12.8%,-1.8%
CC(C)(C)c1cc(C(=O)/C=C/c2ccc(C(=O)O)cc2)cc(C(C)(C)C)c1,x,x,x,12.6µM*
C=CC1=C(C(=O)O)N2C(=O)[C@@H](NC(=O)/C(=N\OCC(=O)O)c3csc(N)n3)[C@@H]2SC1,>57,0.2µM*,0.316µM*,3.0%[3.58 µM]
CCn1cc(C(=O)NCc2ccc3c(c2)OCO3)c(=O)c2cc(S(=O)(=O)N3CCOCC3)ccc21,>57,-1.2%,99.8%,u
CCn1ncc(C2=NOC(C(=O)Nc3c(C)nn(Cc4ccc(F)cc4)c3C)C2)c1C (stereo not drawn),>57,18.0%,48.3%,-14.2%
CC1=C(C(=O)NC(C)C)C2(CCC(C)CC2)OC1=O (stereo not drawn),>57,19.3%,3.98µM*[single pt active],-5.7%
CC1(C)S[C@@H]2[C@H](NC(=O)[C@@H](N)c3ccc(O)cc3)C(=O)N2[C@H]1C(=O)O,>57,0.316µM*,1.26µM*,1.9%[3.58 µM]
COc1cccc(C2CC(c3ccccc3Cl)Nc3nc(N)nn32)c1 (stereo not drawn),>57,-3.1%,64.0%,-7.6%
CCn1cc(C(=O)NCc2ccc(Cl)cc2)c(=O)c2cc(S(=O)(=O)N3CCOCC3)ccc21,>57,14.0%,3.98µM*[single pt active],-17.1%
O=C(CCCCCN1C(=O)C2C3C=CC(C3)C2C1=O)Nc1nccs1 (stereo not drawn),>57,11.7%,2µM*[single pt active],12.0%
CN(C)Cc1cc(O)c(O)c(CN(C)C)c1,>57,-6.5%[5.75 µM],-2.1%[5.75 µM],-4.7%[8 µM]
Cc1n[nH]c(C)c1S(=O)(=O)N1CCCC(C(=O)NCc2cccs2)C1 (stereo not drawn),>57,-0.7%,13.8%,-3.3%
CCc1ccc(C(=O)CSC2=C(C#N)C(c3ccco3)C(C(C)=O)=C(C)N2)cc1 (stereo not drawn),x,9.7%,12.6µM*,u
Cc1ccc2nc(NC(=O)CN(C)S(=O)(=O)c3ccc(Br)s3)sc2c1,>57,3.0%,-21.5%,5.01µM*
COc1cc2nc(N3CC=[N+](C(=O)c4ccco4)CC3)nc(N)c2cc1OC,>57,-3.6%,9.1%,-4.2%
Cn1c(Cn2c(=O)sc3ccccc32)nnc1SCC(=O)N1CCc2ccccc21,>57,12.2%,3.98µM*[single pt active],-4.0%
COc1ccc(Br)cc1CNC(=O)C1CCCN(S(C)(=O)=O)C1 (stereo not drawn),>57,-2.2%,-10.0%,10µM*
COc1ccc(NC(=O)CCCN2C(=O)C3C4C=CC(C4)C3C2=O)c(OC)c1 (stereo not drawn),>57,5.8%,21.4%,2.6%
CCOC(=O)CCc1c(C)nc2c(c(C)nn2C(C)(C)C)c1C,>57,12.7%,3.98µM*[single pt active],u
CC(=O)c1cccc(NC(=O)CC2Oc3ccc(C)cc3NC2=O)c1 (stereo not drawn),>57,7.8%,3.98µM*[single pt active],-5.0%
Cc1ccc2cc(C#N)c(SCC(=O)NCc3ccco3)nc2c1,>57,6.7%,-24.4%,-16.9%
COc1cc(OC)c(C(=O)Oc2ccc3c(c2)OCO3)cc1OC,>57,-2.1%,46.8%,u
NC(=O)COc1ccc(=O)n(-c2ccccc2)n1,>57,10.3%,3.98µM*[single pt active],-8.0%

# Screens from PubChem BioAssay.
